Data on 15 molecules can be found in PubChem BioAssay (NCATS).

A short description of experiment [1]: Cytotoxicity counterscreen for NFkB agonists and antagonists (AID 624476). Further: potency means the concentration at half of the fitted maximal effect. The following applies: NFkB reporter cell line viability counterscreen. A general note: Counterscreens check selectivity or assay interference.
Experiment [2] in a line: qHTS Assay for Identification of Small Molecule Agonists for NFkB Signaling Pathway. (AID 624478).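 Further: compounds tested together with TNF alpha at its EC50 of 10 pM; 0% is about no effect.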 In outline: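 Read-out: 460/530 nm emission at 405 nm excitation after 2 h LiveBLAzer loading; ME-180 NFkB-bla reporter cells exposed 5 h at 37 C to compounds with 10 pM TNF alpha final.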
Experiment [3] is described as follows: qHTS Assay for Identification of Small Molecule Antagonists for NFkB Signaling Pathway. (AID 624479; calls by dose curve;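 further: pathway stimulated with TNF alpha; potency means the concentration at half of the fitted maximal effect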). Background: qHTS replaces the single test concentration by a dilution series.
A short description of experiment [4]: Cell Proliferation Assay against the TMD8 Cell Line (AID 651645).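 Further: cells exposed to compound for 48 h before reading.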 The following applies: TMD8 DLBCL cell line proliferation/viability; at 46.1 µM (top of the series). Put shortly:
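Cell viability of the ABC DLBCL line TMD8 is measured by CellTiter-Glo luminescence following a 48-hour incubation with compound. Percent activity uses DMSO as 100% and 9.2 uM bortezomib (final) as 0%.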

Experiment [5] can be described thus: Cell Proliferation Assay against the HBL1 Cell Line (AID 651646).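 Further: cells exposed to compound for 48 h before reading.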 Particulars: HBL1 DLBCL cells; at 46.1 µM (top of the series). Put shortly:
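After a 48 h incubation of 500 HBL1 cells/well in phenol red-free RPMI plus 5% FBS, relative luciferase units from CellTiter-Glo gave percent activity against DMSO and 9.2 uM bortezomib (final) controls.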

Experiment [6] is described as follows: Cell Proliferation Assay against the TMD8 Cell Line (Caspase readout at 16 hrs) (AID 651712). Further: potency means the concentration at half of the fitted maximal effect. Particulars: TMD8 lymphoma cells, caspase activation luminescence. Put shortly: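 16 h, 37 °C, TMD8 (500 cells/well), RPMI/5% FBS no phenol red; Caspase-Glo 3/7, 15 min RT, luminescence; %act: DMSO 0, bortezomib 9.2 uM final 100.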
The nature of experiment [7]: Cell Proliferation Assay against the TMD8 Cell Line (Caspase readout at 8 hrs) (AID 651713).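 Further: 0% = DMSO and 100% = 9.2 µM bortezomib caspase signal.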 In outline:
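Apoptosis readout: caspase 3/7 luminescence (Caspase-Glo), 15 min RT. Cells: TMD8, 500/well, RPMI + 5% FBS, no phenol red. Exposure 8 h, 37C. % activity vs DMSO = 0, bortezomib 9.2 uM final = 100.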

Experiment [8] has as its target Glutaminase kidney isoform, mitochondrial (Homo sapiens) (UniProt O94925). Description: qHTS for Inhibitors of Glutaminase (GLS): LOPAC Validation (AID 624146).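 Further: glutamate product detected by oxidase and peroxidase coupled Amplex red fluorescence gain; on the % scale 0 is the no-effect control and ±100 the full control effect; nearly all actives have a fitted effect of over 60% in size.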 Put shortly:
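Human kidney-isoform GLS in 45 mM KH2PO4 pH 8.2, 0.02% Tween-20, with compound, started with 1mM L-Glutamine (added stock). Glutamate oxidase/HRP/Amplex red coupled fluorescence read at start and after 30 min at RT.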

Experiment [9] is described as follows: qHTS of Trypanosoma Brucei Inhibitors: LOPAC Validation (AID 624147). Further: 0% is about no effect. Put shortly: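 ADP (130 uM final) triggers the TbPYK reaction after compound addition; incubation is 45 min at room temperature. Kinase-Glo Plus is then added and luminescence imaged. Normalized data are fitted to concentration-effect curves.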
The target of experiment [10] is Glucagon-like peptide 1 receptor (Homo sapiens) (UniProt P43220). Description: qHTS of GLP-1 Receptor Agonists: LOPAC Validation (AID 624148).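 Further: 0% is about no effect; higher luminescence signal means agonism.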 In outline: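 HEK293 cells stably co-expressing a cAMP-responsive luciferase reporter and a hypersensitive GLP-1R were plated 12 h at 37 °C and exposed to compounds for 4-6 hr at 37 °C, 5% CO2. Luminescence was read 12 min after adding detection reagent.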
Chain of Glucagon-like peptide 1 receptor (Homo sapiens) (P43220 whole entry, looked up): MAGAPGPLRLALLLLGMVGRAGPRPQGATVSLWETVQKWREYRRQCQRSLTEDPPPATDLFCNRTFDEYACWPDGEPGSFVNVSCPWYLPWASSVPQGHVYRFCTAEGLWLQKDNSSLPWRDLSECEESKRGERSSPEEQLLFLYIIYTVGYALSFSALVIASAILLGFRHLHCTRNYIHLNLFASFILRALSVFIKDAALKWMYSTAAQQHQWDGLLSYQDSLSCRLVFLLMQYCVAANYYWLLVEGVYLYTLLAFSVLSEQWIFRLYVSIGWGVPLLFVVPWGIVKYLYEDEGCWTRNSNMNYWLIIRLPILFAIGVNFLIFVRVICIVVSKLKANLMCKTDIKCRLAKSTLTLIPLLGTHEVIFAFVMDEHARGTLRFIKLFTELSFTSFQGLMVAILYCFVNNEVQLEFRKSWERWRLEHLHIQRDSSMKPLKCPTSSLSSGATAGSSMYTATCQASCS

Experiment [11] in a line: qHTS of Nrf2 Activators: LOPAC Validation (AID 624149). Further: 0% is about no effect. In outline:
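AREc32_Fluc cells, 1000/well, OPTI-MEM + 5% FBS, o/n 37 deg C 5% CO2; compound pin-transfer, 24 hr 37 deg C; Steady-Glo 30 min RT, luminescence read.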

Experiment [12] in a line: HTS Assay for Allosteric Antagonists of the Human D2 Dopamine Receptor: Hit Validation in HTRF (AID 624455). Further: on the % scale 0 is the no-effect control and ±100 the full control effect. In outline:
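HTRF read-out; cells stably expressing D1 receptor; hits scored for inhibition of D1-mediated response. Primary screen: calcium flux, force-coupled inducible Hek293 Trex D2 line, antagonism vs EC80 dopamine.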
(In general: Time-resolved FRET reads energy transfer from a long-lived donor to a nearby acceptor.)

Experiment [13] addresses Luciferin 4-monooxygenase (Photinus pyralis) (UniProt P08659). Description: Biochemical firefly luciferase enzyme assay for NPC (AID 624030).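 Further: purified P. pyralis luciferase at 10 nM with luciferin and ATP substrate; 0% = DMSO and -100% = full luciferase inhibition by PTC124 control; nearly all actives have a fitted effect of over 70% in size.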 Put shortly: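 Counter-screen for direct inhibition of the luciferase enzyme by approved-drug library compounds, run at 10 nM enzyme in 50 mM Tris acetate (final). Luminescence was read within 5 min of enzyme-buffer addition and normalized to PTC124 versus DMSO (0%).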

Experiment [14] can be described thus: S16 Schwann cell viability assay (CellTiter-Glo assay) (AID 624031).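 Further: native untransfected S16 rat Schwann cells; plate controls were DMSO-treated cells for no effect and cell-free wells for full effect; nearly all actives have a fitted effect of over 70% in size.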 In outline: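 Rat S16 Schwann cells without reporter constructs received compound or DMSO for 24 h at 37 °C under 5% CO2. Cellular ATP was then quantified by CellTiter-Glo luminescence, with vehicle wells defined as 0% activity and cell-free wells as reference.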
Experiment [15] can be described thus: S16 Schwann cell PMP22 intronic element beta-lactamase assay (AID 624044; calls by dose curve; further: nearly all actives have a fitted effect of over 15% in size; further: potency means the concentration at half of the fitted maximal effect). In outline:
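Beta-lactamase reporter under a PMP22 intronic regulatory element in stable S16 rat Schwann cells; 24 h compound exposure. 460 nm blue signal normalized between DMSO (0%) and potassium clavulanate, with 535 nm FRET tracking viability; curves classed by r2 and response.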

Experiment [16] can be described thus: S16 Schwann cell PMP22 intronic element firefly luciferase assay (AID 624032). Further: nearly all actives have a fitted effect of over 30% in size. Further: potency means the concentration at half of the fitted maximal effect. Put shortly: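 Rat S16 Schwann cells stably carrying a PMP22 intronic element-driven Fluc reporter were seeded overnight, then exposed to compounds for 24 h at 37 °C. Luminescence was normalized to PTC124 (positive control) and DMSO (0% activity).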
The nature of experiment [17]: qHTS assay for small molecule antagonists of retinoid X receptor alpha signaling (AID 588546; active means well fitted inhibition curve with a large enough effect in the signal ratio, with a control signal flat, not every such curve was filed as active; the % refers to the signal ratio;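 further: cells stimulated with 9-cis-retinoic acid as agonist; on the % scale 0 is the no-effect control and ±100 the full control effect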). The following applies: HEK293T RXRa-UAS-bla, beta-lactamase ratio, antagonist mode; measured here: W530 green channel, cytotoxicity proxy. In outline:
(§1)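 Beta-lactamase reporter inhibition, read as CCF4 fluorescence ratio (ex 405, em 460/530 nm) after 2 h at RT. HEK293T UAS-bla cells, 2500/well, were stimulated with 9-cis-RA at 500 or 100 nM final alongside test compound for 18 h at 37 C.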

In experiment [18] the target is Retinoic acid receptor RXR-alpha (Homo sapiens) (UniProt P19793). The description is as above. The following applies: HEK293T RXRa-UAS-bla, beta-lactamase ratio, antagonist mode. Put shortly:
as §1

For experiment [19], the target named is Thyroid hormone receptor beta (Homo sapiens) (UniProt P10828). Description: qHTS assay for small molecule antagonists of thyroid hormone receptor beta signaling (AID 588547; active means well fitted inhibition curve with a large enough effect in the signal ratio, with a control signal flat, not every such curve was filed as active; the % refers to the signal ratio;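 further: cells stimulated with 0.4 nM T3 agonist during compound exposure; on the % scale 0 is the no-effect control and ±100 the full control effect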). The following applies: TR-UAS-bla HEK293, beta-lactamase ratio, antagonist mode, 18 h. Put shortly: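 TR-UAS-bla GripTite HEK293 cells in 2% charcoal/dextran FBS medium were preincubated 4 h at 37 C, given compound (0.59 nM to 92 uM) plus 0.4 nM T3 (final) for 18 h, then CCF4 for 2 h at RT; Hill fit gave IC50.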
Chain of Thyroid hormone receptor beta (Homo sapiens) (P10828 whole entry, looked up): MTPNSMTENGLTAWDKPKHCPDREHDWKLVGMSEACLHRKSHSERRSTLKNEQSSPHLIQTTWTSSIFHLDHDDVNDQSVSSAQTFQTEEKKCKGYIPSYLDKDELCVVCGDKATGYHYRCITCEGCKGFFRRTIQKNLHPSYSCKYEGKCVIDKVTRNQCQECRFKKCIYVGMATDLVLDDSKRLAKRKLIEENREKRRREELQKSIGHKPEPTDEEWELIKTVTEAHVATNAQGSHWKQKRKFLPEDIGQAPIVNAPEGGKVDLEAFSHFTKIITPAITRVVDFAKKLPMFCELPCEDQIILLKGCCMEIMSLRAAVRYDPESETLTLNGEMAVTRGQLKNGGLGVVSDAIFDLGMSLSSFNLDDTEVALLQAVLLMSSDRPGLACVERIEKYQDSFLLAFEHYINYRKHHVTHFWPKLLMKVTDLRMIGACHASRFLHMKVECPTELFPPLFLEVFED

Inconclusive results are not listed. Activity calls are given as the source filed them. Unless noted, the call rests on the fitted dose curve; in most records, active means well fitted curve in the direction sought with a large enough effect; inconclusive means small, poorly fitted or top-dose-only effect, or another doubt; inactive means no such curve, though single readings can be large; an effect the other way counts as inactive or inconclusive.

Chain of Luciferin 4-monooxygenase (Photinus pyralis) (P08659 whole entry, looked up): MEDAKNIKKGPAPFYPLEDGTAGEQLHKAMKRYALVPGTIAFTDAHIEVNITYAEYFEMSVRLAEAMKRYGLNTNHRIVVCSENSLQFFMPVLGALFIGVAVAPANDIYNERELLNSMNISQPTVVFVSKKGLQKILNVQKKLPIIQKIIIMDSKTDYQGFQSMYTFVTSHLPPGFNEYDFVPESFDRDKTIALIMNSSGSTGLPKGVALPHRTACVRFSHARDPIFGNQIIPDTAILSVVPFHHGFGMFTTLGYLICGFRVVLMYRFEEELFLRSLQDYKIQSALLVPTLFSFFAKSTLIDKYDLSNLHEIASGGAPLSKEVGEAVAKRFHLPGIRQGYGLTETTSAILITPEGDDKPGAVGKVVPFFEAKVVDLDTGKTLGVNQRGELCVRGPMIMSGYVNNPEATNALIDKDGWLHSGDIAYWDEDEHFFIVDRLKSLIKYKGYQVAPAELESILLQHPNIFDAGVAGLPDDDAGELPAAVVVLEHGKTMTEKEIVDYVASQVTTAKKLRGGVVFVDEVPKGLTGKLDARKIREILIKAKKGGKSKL
Chain of Retinoic acid receptor RXR-alpha (Homo sapiens) (P19793 whole entry, looked up): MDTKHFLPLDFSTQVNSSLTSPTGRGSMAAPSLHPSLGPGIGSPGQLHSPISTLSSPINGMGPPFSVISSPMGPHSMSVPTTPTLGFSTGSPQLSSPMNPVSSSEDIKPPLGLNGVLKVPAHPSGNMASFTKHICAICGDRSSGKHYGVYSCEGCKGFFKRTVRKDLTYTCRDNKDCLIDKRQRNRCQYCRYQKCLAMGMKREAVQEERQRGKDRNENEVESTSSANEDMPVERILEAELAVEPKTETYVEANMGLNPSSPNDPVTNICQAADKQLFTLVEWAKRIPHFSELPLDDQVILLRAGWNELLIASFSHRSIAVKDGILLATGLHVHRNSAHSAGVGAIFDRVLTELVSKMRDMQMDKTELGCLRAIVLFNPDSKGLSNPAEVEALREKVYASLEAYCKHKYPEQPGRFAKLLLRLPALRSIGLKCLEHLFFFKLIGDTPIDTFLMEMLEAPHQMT
Chain of Glutaminase kidney isoform, mitochondrial (Homo sapiens) (O94925 whole entry, looked up, canonical isoform): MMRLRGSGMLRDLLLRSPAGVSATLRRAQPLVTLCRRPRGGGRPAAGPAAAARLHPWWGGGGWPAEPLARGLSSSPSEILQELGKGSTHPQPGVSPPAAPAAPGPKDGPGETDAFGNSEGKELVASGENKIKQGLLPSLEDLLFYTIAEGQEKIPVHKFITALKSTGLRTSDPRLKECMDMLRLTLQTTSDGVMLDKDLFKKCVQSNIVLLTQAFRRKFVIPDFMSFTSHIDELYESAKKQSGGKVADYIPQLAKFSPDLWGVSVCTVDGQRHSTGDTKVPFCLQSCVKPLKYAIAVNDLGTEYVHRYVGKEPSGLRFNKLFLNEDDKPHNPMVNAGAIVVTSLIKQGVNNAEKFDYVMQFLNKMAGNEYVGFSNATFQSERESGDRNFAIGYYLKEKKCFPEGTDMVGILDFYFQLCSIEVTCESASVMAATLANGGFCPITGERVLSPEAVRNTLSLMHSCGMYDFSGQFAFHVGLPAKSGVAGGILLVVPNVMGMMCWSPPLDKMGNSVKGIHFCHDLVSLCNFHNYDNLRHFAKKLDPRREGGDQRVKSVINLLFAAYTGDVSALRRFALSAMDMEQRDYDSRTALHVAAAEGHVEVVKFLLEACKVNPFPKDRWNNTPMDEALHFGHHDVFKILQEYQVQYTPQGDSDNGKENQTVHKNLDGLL

Take `Cn1c(Nc2ccc(C(F)(F)F)cc2)nc2cc(Oc3ccnc(-c4ncc(C(F)(F)F)[nH]4)c3)ccc21`: the Potency in experiment [1] was 20.9 µM (active); in [3], 1.33 µM (active); in experiment [6] it was 16.6 µM (active). Besides, in experiment [2], the call was inactive. Also, the viability (% of control) in [4] is 15.6%. Besides, in [5], the viability, percent of control worked out at 33%. In experiment [7], the Potency result was “inactive”.
Take `COc1ccc2cc([S+]([O-])Cc3ncc(C)c(OC)c3C)nc2c1`: the result in experiment [8], in [9], in experiment [10], in experiment [11] and in [12] was inactive.
Consider `Cc1onc(-c2ccccc2)c1C(=O)N[C@@H]1C(=O)N2[C@@H](C(=O)O)C(C)(C)S[C@@H]12`, for which the molecule was called inactive in [13].
As for `COc1ccc([C@@H]2CNC(=O)C2)cc1OC1CCCC1`, the call in [13] and in [14] was inactive. For the same molecule, in experiment [15], the Potency result is “inactive”.
For the molecule `CCCCCCCCCCCC(CC1OC(=O)C1CCCCCC)OC(=O)C(CC(C)C)NC=O` (stereo not given), in experiment [13], the call was inactive. The Potency in experiment [16] is 7.21 µM (active); in [15] it was 12.6 µM (active).
Consider `O=C1c2cccc(O)c2C(=O)c2c(O)cc(CO)cc21`, for which the max response in experiment [17] is -0.0097%; in experiment [18], 15.1% (inactive). For the same molecule, the activity change % (negative = inhibition) in experiment [19] is 26.1% (inactive).
For the molecule `O=C(O)C(=O)Nc1cccc(C2=NN=N[N]2)c1`, the molecule was called inactive in experiment [13].
With `OC[C@@H](O)[C@@H](O)[C@H](O)[C@@H](O)CO`, the max response in experiment [17] was -4.07%; in experiment [18] it was -2% (inactive). Moreover, the activity change % (negative = inhibition) in experiment [19] was 1.79% (inactive).
For the molecule `CC1(C)[C@H](O[C@H]2O[C@H](C(=O)O)[C@@H](O)[C@H](O)[C@H]2O[C@@H]2O[C@H](C(=O)O)[C@@H](O)[C@H](O)[C@H]2O)CC[C@@]2(C)[C@H]1CC[C@]1(C)[C@H]2C(=O)C=C2[C@H]3C[C@@](C)(C(=O)O)CC[C@]3(C)CC[C@]21C`, the molecule was called inactive in [13].
With `C[C@]12CC[C@@H]3c4ccc(O)cc4CC[C@H]3[C@H]1CC[C@H]2O`, the max response in [17] is 6.57%; in [18], -12.2% (inactive). In experiment [19], the activity change % (negative = inhibition) is -1.66% (inactive).
As for `C[C@H]1C[C@H]2[C@@H]3CCC4=CC(=O)C=C[C@]4(C)[C@@H]3C(=O)C[C@]2(C)[C@@]1(O)C(=O)CO`, the result in [13] was inactive.
For `O=C1c2c(O)cccc2[C@@H]([C@@H]2O[C@H](CO)[C@@H](O)[C@H](O)[C@H]2O)c2cc(CO)cc(O)c21`, the call in experiment [13] was inactive.
In the case of `O=c1[nH]c(=O)n([C@H]2C[C@@H](O)[C@@H](CO)O2)cc1C=CBr`, the molecule was classed as inactive in experiment [8], in [9], in experiment [10], in experiment [11] and in [12].
With `Nc1nc2c(c(=O)[nH]1)N(C=O)[C@H](CNc1ccc(C(=O)N[C@@H](CCC(=O)O)C(=O)O)cc1)CN2`, the result in experiment [13] and in [14] was inactive. The Potency entry in [16] and in [15] was “inactive” in each case.
For the molecule `OCC(O)C(O)C(O)CO` (stereo not given), the call in experiment [13] and in experiment [14] was inactive. Also, the Potency result in [16] and in [15] was “inactive” in each case.
